Laboratory results reported in PubChem BioAssay (NCI).
Compounds without any hit were thinned out: in the full panel of roughly 79,000, 15% have a hit. No stated cut-off is given here; in the data, active means growth inhibition above about 70%; inactive means the rest.

How the values were obtained:
[1] = NCI Yeast Anticancer Drug Screen. Data for the rad50 strain (AID 155);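 further: 0% = growth of vehicle-only cultures of the same strain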; settings: S. cerevisiae rad50 strain growth inhibition; at 50.0 µM; active compounds read high
Outline: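 Relative growth inhibition (compound vs vehicle) was measured in yeast with a defined repair-gene alteration.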

[2] = NCI Yeast Anticancer Drug Screen. Data for the mec2-1 strain (AID 157); settings: S. cerevisiae mec2-1 strain, at 50.0 µM, active compounds read high
Outline: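 Readout is yeast growth inhibition, normalised to vehicle-treated controls, in the mec2-1 strain exposed to compound.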

[3] = NCI Yeast Anticancer Drug Screen. Data for the sgs1 mgt1 strain (AID 161);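 further: 0% = growth of cultures given vehicle only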; settings: S. cerevisiae sgs1 mgt1 strain, at 50.0 µM, active compounds read high
Outline: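 Growth of a repair-deficient yeast mutant was monitored after compound treatment and expressed as inhibition relative to vehicle-treated cultures.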

[4] = NCI Yeast Anticancer Drug Screen. Data for the cln2 rad14 strain (AID 165);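 further: 0% = growth equal to vehicle treated cultures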; settings: S. cerevisiae cln2 rad14 strain, at 50.0 µM, active compounds read high
Outline: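 Relative to vehicle controls, growth inhibition of compound-treated cln2 rad14 yeast was recorded.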

[5] = NCI Yeast Anticancer Drug Screen. Data for the bub3 strain (AID 167); settings: S. cerevisiae bub3 mutant strain, at 50.0 µM, active compounds read high
Outline: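 Screening used yeast with an engineered genetic alteration affecting cell cycle control. Compound-exposed cultures were compared with vehicle cultures, and reduced growth was taken as inhibition.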

[6] = NCI Yeast Anticancer Drug Screen. Data for the mlh1 rad18 strain (AID 175); settings: S. cerevisiae mlh1 rad18 strain growth inhibition; at 50.0 µM; active compounds read high
Outline: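 Test agents were incubated with a yeast strain of defined genotype (DNA damage repair defect). Inhibition of growth was derived by comparison with vehicle-exposed cultures.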

Measured: growth inhibition

CC1OC(c2ccccc2)C(=O)N1C1(C)C(=O)N2CCOC21c1ccccc1 (centres undefined)
inactive: [1] 8.4% | [2] 11.2% | [3] 2.15% | [4] 5% | [5] -1.95% | [6] -3.05%

N#Cc1nc(Cc2ccccc2)oc1N
inactive: [1] 27.3% | [2] 9.2% | [3] -22% | [4] 18.4% | [5] -26.1% | [6] -22.6%

O=C1CCCCCCCS(=O)(=O)C1
inactive: [1] -8.55% | [2] -0.05% | [3] -4.75% | [4] -19.6% | [5] -4.95% | [6] -0.2%

CCC1(CC)C(=O)N(C(=O)c2ccccc2)N(C(=O)c2ccc(Cl)cc2)C1=O
inactive: [1] 20.9% | [2] 18.7% | [3] 34.5% | [4] 32.5% | [5] 46.8% | [6] -79.8%

c1ccc2c(c1)n1nnnc1c1nnnn21
inactive: [1] 34.6% | [2] -10.4% | [3] 20.1% | [4] 23.7% | [5] 4.85% | [6] 24.4%

c1ccc2c(c1)Cc1c-2n[nH]c1-c1[nH]nc2c1Cc1ccccc1-2
inactive: [1] 26.6% | [2] 8.85% | [3] 34.8% | [4] 22.3% | [5] 16% | [6] 55.2%

CCOc1cc[n+]([O-])cc1C
inactive: [1] -15.7% | [2] -9.6% | [3] 1.45% | [4] -8.2% | [5] -3.75% | [6] 13.1%

N#CC(C#N)=C(N)/C(C#N)=C\c1ccnc2ccccc12
inactive: [1] -28.9% | [2] -1.75% | [3] -3% | [4] 15.1% | [5] 0.65% | [6] -18.2%

COc1cc2c(cc1OC)-c1ccc3cc4c(cc3c1N(C)C2)OCO4
inactive: [1] -3.8% | [2] -36.6% | [3] 9.8% | [4] -4.65% | [5] -12.7% | [6] -2.65%

COc1ccc2c(c1)C/C(=C\c1ccc(O)c(OC)c1)C2=O
inactive: [1] -46.5% | [2] -14% | [3] -33.5% | [4] -9.9% | [5] 7.8% | [6] -10.1%

COC(=O)C1=NNC(c2ccc(C)cc2)C1 (centres undefined)
inactive: [1] 1.75% | [2] -2.25% | [3] -0.95% | [4] -0.3% | [5] -16% | [6] 2.85%

C1CSCCSCCSCCS1
inactive: [1] -1.15% | [2] -2.55% | [3] -0.85% | [4] -12.4% | [5] -0.4% | [6] -11.9%

CCOC(=O)NC(NC(=O)OCC)c1ccc(OC)cc1
inactive: [1] -7.7% | [2] -1.95% | [3] 1.75% | [4] 42.7% | [5] -6.55% | [6] -10.1%

Cc1ccc(NC(=S)N(C)C)cc1
inactive: [1] 14.5% | [2] 15.9% | [3] -10.6% | [4] -71.8% | [5] 22.4% | [6] -23.9%

CN(c1ccc(C(=O)c2ccc(N(C)S(C)(=O)=O)cc2)cc1)S(C)(=O)=O
inactive: [1] -22.6% | [2] -27.9% | [3] -8.05% | [4] -2.35% | [5] 4.5% | [6] -6.6%

CCN(CC)CCN(C(=S)Nc1ccccc1)c1ccccc1
inactive: [1] 5% | [2] 28.1% | [3] 17.6% | [4] -10.1% | [5] 9.5% | [6] 27.4%

CCn1c2ccc([N+](=O)[O-])cc2c2c([N+](=O)[O-])c(NC=O)ccc21
inactive: [1] 12.2% | [2] 15.2% | [3] -4.55% | [4] 17.6% | [5] 13.8% | [6] 28.2%

O=C(O)/C=C\C(=O)Nc1ccccc1Cl
inactive: [1] -12.8% | [2] -9.95% | [3] 10.9% | [4] 6.85% | [5] 13.4% | [6] -10.8%

NC(=O)NC(=O)C1C2CC3OC(=O)C1C3C2 (centres undefined)
inactive: [1] 13.6% | [2] -4.35% | [3] -3.2% | [4] -37.9% | [5] 2.45% | [6] 20.9%

O=C1NC(=O)C(=Cc2cc3c(cc2Br)OCO3)C(=O)N1
inactive: [1] 32% | [2] 30.9% | [3] 40.7% | [4] 7% | [5] 41.9% | [6] 25.9%

Cn1cc(NC(=O)c2cc(NC(=O)CCCCCC(=O)Nc3cc(C(=O)Nc4cc(C(=O)NCCC(=N)N)n(C)c4)n(C)c3)cn2C)cc1C(=O)NCCC(=N)N
inactive: [1] -14.1% | [2] -14.9% | [3] -17.6% | [4] -1.35% | [5] -24.4% | [6] -3.6%

O=[N+]([O-])c1cccnc1Sc1nc2ccccc2[nH]1
inactive: [1] 20.2% | [2] 17.9% | [3] 25.5% | [4] -20.5% | [5] 21.8% | [6] 6.2%

O=C(O)C1CSC(c2cccs2)N1 (centres undefined)
inactive: [1] -19.2% | [2] -46.5% | [3] -4.4% | [4] 1.4% | [5] -32.2% | [6] -8.1%

CN1C(NC(=O)C(C)(C)O)C(C)(C)C(C)(C)C1NC(=O)C(C)(C)O (centres undefined)
inactive: [1] 27.9% | [2] 2% | [3] 42.3% | [4] 6.8% | [5] 26.8% | [6] 29.6%

O=C(CN1CCCC1=O)CS(=O)(=O)c1ccccc1
inactive: [1] -14.5% | [2] -5.3% | [3] -20.3% | [4] -0.6% | [5] -9.6% | [6] 2.3%

O=C1C(c2cnc3c(n2)CCC=C3)=C(O)c2ccccc21
inactive: [1] -1.15% | [2] -7.8% | [3] -6.6% | [4] -84.2% | [5] -16.7% | [6] -0.65%

C=CC(O)CCCCCC (centres undefined)
inactive: [1] -4.9% | [2] -27.8% | [3] -22.4% | [4] -5.1% | [5] -10.2% | [6] -20.7%

S=C(NCN1CCNCC1)C(=S)NCN1CCNCC1
inactive: [1] -14.2% | [2] -9.55% | [3] -6.1% | [4] -12.1% | [5] -4.05% | [6] -9.6%

O=C(O)CSc1cc(Br)c(Br)cc1C(=O)O
inactive: [1] 6.05% | [2] -11.3% | [3] -0.85% | [4] 9.5% | [5] 9.8% | [6] -15.9%

COC(=O)/C=C/C=C/C(=O)OC
inactive: [1] -4.85% | [2] -1.7% | [3] -2.6% | [4] -41.9% | [5] -30.1% | [6] 3.85%

N#CC(NC12CC3CC(CC(C3)C1)C2)c1ccccc1C(F)(F)F (centres undefined)
inactive: [1] -18.6% | [2] 7.3% | [3] -30.9% | [4] 10.4% | [5] -30.1% | [6] -12.9%

Nc1nc2ncc(=O)[nH]c2c(=O)[nH]1
inactive: [1] -35.1% | [2] -4.2% | [3] -8.55% | [4] -31.3% | [5] 20.3% | [6] -8.4%

Cc1ccc(OC/C=C/c2ccc([N+](=O)[O-])cc2)cc1
inactive: [1] -1.45% | [2] -9.3% | [3] -7.4% | [4] -58.8% | [5] -4.55% | [6] -19.2%

CN1CCC(OC(=O)C(O)C2CCCCC2)CC1 (centres undefined)
inactive: [1] 23.5% | [2] 23% | [3] 13.8% | [4] 31.2% | [5] 19.9% | [6] 41.8%

COc1cc(CCC(C)=O)ccc1OC(=O)c1c(-c2c(F)cccc2Cl)noc1C
inactive: [1] 1.85% | [2] -12.2% | [3] 14.3% | [4] 19.3% | [5] 10.3% | [6] 3.5%

OCc1ccc(F)cc1CO
inactive: [1] -12.4% | [2] -2.35% | [3] -2.85% | [4] -17.1% | [5] -11.2% | [6] 11.9%

CC(C)NC(=O)c1ccccc1-[s+]1c2ccccc2c(=O)n1C(C)C (centres undefined)
inactive: [1] 22% | [2] 1.15% | [3] -11.7% | [4] 3.9% | [5] -2.95% | [6] 9.3%

CN(C)CCCNc1ccc2ncn3c4ccccc4c(=O)c1c23
inactive: [1] -2.15% | [2] 6.2% | [3] -3.35% | [4] 20.9% | [5] 1.5% | [6] 22.4%

Cc1nc(-c2cccnc2)sc1C(=O)/C=C/c1ccc(Cl)cc1Cl
inactive: [1] 12.8% | [2] -2.05% | [3] 3.85% | [4] 8.55% | [5] 3.7% | [6] 8.95%
